In PubChem BioAssay (NCI):
The panel holds about 83,000 compounds, 20% with a hit somewhere; the sample as a whole holds those more often.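 A percent growth of 40 corresponds to 60% growth inhibition; 0 means no net growth; -100 means all cells died. Active threshold: below 10.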 The source made the active and inactive calls.

These molecules were tested on IGROV1 ovarian (assay: NCI-60 one-dose screen, 48 h (100 = growth as untreated, 0 = no growth, -100 = all killed)). Conditions: 10 µM unless noted.
Procedure: Growth inhibition of the IGROV1 human tumor cell line is measured as a screen for anti-cancer activity. Cells are grown in 96 well plates and exposed to the test compound for 48 hours. Compounds are tested at a single concentration, which is 10^-5 M for most compounds. The reported endpoint is percent growth (GI% or GIPRCNT), where numbers from 0 - 100% represent growth inhibition, and numbers from -100% - 0 represent cell death. For example, a value of 40 represents 60% growth inhibition. A value of 0 means no net growth occurred over the course of the experiment. A value of -40 indicates 40% of cells at the beginning of the experiment died by the end of the experiment. A value of -100 means all cells are dead at the end of the experiment.
NCI-60 Human Tumor Cell Lines Screen was performed using the standard one-dose NCI protocol, which is described in more detail at https://dtp.cancer.gov/discovery_development/nci-60/default.htm.
Compounds with GIPRCNT values below 10 were considered active. Activity score was based on GIPRCNT using the following formula: […]
Score is 0 for GIPRCNT values of 100 or above, 50 for GIPRCNT values of 0, and 100 for GIPRCNT values of -100.

**Q.** How did the growth turn out when `Cc1ccc(C(=O)Nc2cccc(C#Cc3cccc4[nH]nc(N)c34)c2)cc1C(F)(F)F` was run?
**A.** 17.9% (inactive)

**Q.** With `NC(=O)c1c(NC(=O)c2cccc(C(F)(F)F)c2)sc2c1CCC(=O)C2` as the molecule, how does the growth read?
**A.** -6.14% (active)

**Q.** `O=C(CC(=O)Nc1cccc(C(=O)O)c1)Nc1cccc(C(=O)O)c1` was tested. Which growth did it give?
**A.** 109% (inactive)

**Q.** How did the growth turn out when `C=C(C)[C@@H]1CC[C@]2(C(N)=O)CC[C@]3(C)[C@H](CC[C@@H]4[C@@]5(C)CC[C@H](OCCC#N)C(C)(C)[C@@H]5CC[C@]43C)[C@@H]12` was run?
**A.** 90% (inactive)

**Q.** For `CCN1C(=O)N(CC)C2C1NC(=S)N2/N=C/c1ccc(OC)cc1` (stereo not given), which growth is on record?
**A.** 44.9% (inactive)

**Q.** For `Clc1ccc(-c2cc(-c3ccccc3)nc(NCCNc3ccnc4cc(Cl)ccc34)n2)cc1`, which growth is on record?
**A.** -61.3% (active)

**Q.** `CCCCNC(=O)c1cc([N+](=O)[O-])cc(C2CCCCC2)c1O` was tested. Which growth did it give?
**A.** 43.2% (inactive)

**Q.** Which growth does the source give for `CCOC(=O)C(=CNc1cnc(Nc2ccc(N3CCOCC3)cc2)nc1Oc1ccc(OC)cc1)C(=O)OCC` here?
**A.** 26.8% (inactive)

**Q.** `Oc1c(CN2CCCC2)cc(CSCc2ccccc2)c2cccnc12` was tested. Which growth did it give?
**A.** -3.98% (active)

**Q.** `COc1cccc(-c2cc(-c3cccc(Cl)c3)c(C#N)c(=O)[nH]2)c1` was tested. Which growth did it give?
**A.** 71.8% (inactive)

**Q.** `CNC(=O)c1cc(Oc2ccc3c(c2)sc2nc(-c4ccc(OC)cc4)cn23)ccn1` was tested. Which growth did it give?
**A.** 83.3% (inactive)

**Q.** Which growth does the source give for `C=CCn1c(SCC(=O)Nc2ccc(/C(C)=N/O)cc2)nnc1-c1cc(-c2ccc(S(N)(=O)=O)cc2)nc2ccccc12` here?
**A.** 30.9% (inactive)

**Q.** `CN1C(=O)/C(=C2\SC(=Nc3ccccc3)N(Nc3ccccc3)C2=O)c2ccccc21` was tested. Which growth did it give?
**A.** 79.5% (inactive)

**Q.** For `O=C(Oc1ccc(CCl)cc1)c1ccccc1`, which growth is on record?
**A.** -81.4% (active)

**Q.** Which growth does the source give for `CCCCNC(=O)Oc1ccc(/C(=C(/C)Cc2ccc(OC)cc2)c2ccc(OCCN3CCCCC3)cc2)cc1` here?
**A.** 84.5% (inactive)

**Q.** For `C[C@@H]1O[C@@H](O[C@@H]2C[C@H](c3ccc4c(c3O)C(=O)C3=C(C4=O)[C@@]4(O)C(=O)C[C@](C)(O)C[C@@]4(O)C=C3)O[C@H](C)[C@H]2O)CC[C@@H]1O[C@H]1C[C@@H](O)[C@H](O)[C@@H](C)O1`, which growth is on record?
**A.** 96.4% (inactive)

**Q.** How did the growth turn out when `CN(C)CCN1C(=O)c2cccc3c(/C=C/CN4C(=O)c5cccc6cccc(c56)C4=O)ccc(c23)C1=O` was run?
**A.** 89.4% (inactive)

**Q.** `C=C(CNCCc1ccc(O)cc1)[C@@H]1CC[C@]2(CO)CC[C@]3(C)[C@H](CC[C@@H]4[C@@]5(C)CCC(=O)C(C)(C)[C@@H]5CC[C@]43C)[C@@H]12` was tested. Which growth did it give?
**A.** 30.9% (inactive)

**Q.** With `Cc1ccc2nc(-c3ccc(C(=O)NNC(=S)Nc4ccccc4)cc3)[nH]c2c1` as the molecule, how does the growth read?
**A.** 86.4% (inactive)

**Q.** How did the growth turn out when `CNC1=C([N+](=O)[O-])C(c2ccc(OC)cc2)C(C#N)=C(c2cccs2)O1` (stereo not given) was run?
**A.** 108% (inactive)

**Q.** Which growth does the source give for `N#Cc1cncc(-c2ccc3ncnc(Nc4cccc(Cl)c4)c3c2)c1` here?
**A.** 45.1% (inactive)

**Q.** Which growth does the source give for `COc1ccc2c(c1)c(-c1nc(-c3c[nH]c4ncccc34)cs1)cn2CCCN1CCOCC1` here?
**A.** 22.9% (inactive)

**Q.** With `CC(C)(C)c1cc(Cl)c(O)c(CNCCO)c1` as the molecule, how does the growth read?
**A.** 117% (inactive)

**Q.** Which growth does the source give for `CCN(CC)c1ccc(/C=N/NC(=O)Cc2ccc(Nc3ccnc(C(F)(F)F)c3)cc2)c(O)c1` here?
**A.** 25.1% (inactive)

**Q.** Which growth does the source give for `COC(=O)c1c2c(c(C)[n+]([O-])c1C)C(=O)C(NCc1ccc(OC)cc1)=CC2=O` here?
**A.** 8.2% (active)

**Q.** For `O=C(N/N=C\c1ccccc1S(=O)(=O)O)N/N=C/c1ccccc1S(=O)(=O)O`, which growth is on record?
**A.** 109% (inactive)

**Q.** For `CCN1C(=O)N(CC)C2C1NN=c1s/c(=C3\C(=O)N(CCC(C)C)c4ccccc43)c(=O)n12` (stereo not given), which growth is on record?
**A.** 19.4% (inactive)

**Q.** With `CCNC(=O)Oc1ccc(/C(=C(/CC)Cc2ccccc2)c2ccc(OCCN3CCCC3)cc2)cc1` as the molecule, how does the growth read?
**A.** 91.5% (inactive)

**Q.** With `N#Cc1ccc(O)c(C2=NCC(Cc3ccccc3)O2)c1` (stereo not given) as the molecule, how does the growth read?
**A.** 43.2% (inactive)

**Q.** For `COc1ccc(/C=C/c2ccc3ccccc3n2)c(OC)c1`, which growth is on record?
**A.** 59.9% (inactive)

**Q.** Which growth does the source give for `C=C(C)[C@@H]1CCC[C@]2(C(=O)O)CC[C@]3(C)[C@@H](CC[C@@H]4[C@@]5(C)C/C(=C/c6ccncc6)C(=O)C(C)(C)[C@@H]5CC[C@]43C)[C@@H]12` here?
**A.** 22.6% (inactive)

**Q.** For `COc1cc(-c2nc3c(ncc4ccc(=O)n(-c5ccccc5)c43)s2)cc(OC)c1OC`, which growth is on record?
**A.** 53.5% (inactive)

**Q.** With `O=C1c2ccccc2C(=O)C1c1ccc(Br)cc1` as the molecule, how does the growth read?
**A.** 104% (inactive)

**Q.** With `COc1cccc(C(=O)NNc2nc(Cl)nc(Cl)n2)c1` as the molecule, how does the growth read?
**A.** 100% (inactive)

**Q.** How did the growth turn out when `CO[C@H](C(=O)[C@@H](O)[C@@H](C)O)[C@@H]1Cc2cc3cc(O[C@H]4C[C@@H](O[C@H]5C[C@@H](O)[C@H](O)C(C)O5)[C@H](O)C(C)(O)O4)cc(O)c3c(O)c2C(=O)[C@H]1O[C@H]1C[C@@H](O[C@H]2C[C@@H](O[C@H]3C[C@@H](OC)[C@H](O)C(C)O3)[C@@H](O)C(C)O2)[C@H](O)C(C)O1` (stereo not given in full) was run?
**A.** 32.6% (inactive)

**Q.** With `CCN1C(=O)N(CC)C2C1NN=c1s/c(=C3\C(=O)N(CC(C)C)c4ccccc43)c(=O)n12` (stereo not given) as the molecule, how does the growth read?
**A.** 19% (inactive)

**Q.** For `O=C1Nc2ccccc2/C1=C/c1cccn1C(=O)c1ccc(Cl)s1`, which growth is on record?
**A.** 38.6% (inactive)

**Q.** `COc1ccc(/C=C2\CN(C(=O)C(Cl)Cl)C/C(=C\c3ccc(OC)cc3)C2=O)cc1` was tested. Which growth did it give?
**A.** -50.7% (active)

**Q.** How did the growth turn out when `COc1ccc2c(c1)c(/C(O)=C1\COC(=O)C1=O)cn2Cc1ccc(F)cc1` was run?
**A.** 44% (inactive)

**Q.** Which growth does the source give for `N#C/C(=C\c1ccc(-c2cccc(C(F)(F)F)c2)o1)c1ccccc1` here?
**A.** 59.9% (inactive)
